The values below come from PubChem BioAssay AID1565 (Sanford-Burnham Center for Chemical Genomics, 2009).

The whole screen tested about 290,000 compounds, of which about 3,200 (1.1%) were called active. Rule as the data show it: active = inhibition above about 60%; inactive = the rest. The full list was thinned out, with actives kept by preference.

The term inhibition denotes the relative decrease from the control value, in per cent.

In this assay the target is Phosphoethanolamine/phosphocholine phosphatase (Homo sapiens) (UniProt Q8TCT1). Nature of the assay: PubChem AID 1565. Particulars: recombinant PHOSPHO1, absorbance phosphatase assay; at 13.3 µM; hits give high values.
Phosphoethanolamine/phosphocholine phosphatase (Homo sapiens), sequence (Q8TCT1 whole entry, looked up): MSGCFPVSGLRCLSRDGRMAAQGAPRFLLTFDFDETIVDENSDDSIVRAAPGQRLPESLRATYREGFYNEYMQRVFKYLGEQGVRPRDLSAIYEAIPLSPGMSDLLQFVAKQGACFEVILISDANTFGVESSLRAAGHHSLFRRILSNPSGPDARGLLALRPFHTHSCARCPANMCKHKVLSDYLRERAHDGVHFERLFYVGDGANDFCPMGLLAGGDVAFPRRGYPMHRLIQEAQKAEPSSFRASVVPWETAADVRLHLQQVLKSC
On to `COC(=O)c1ccc(NC(=O)CSc2nnc(-c3ccncc3)n2C)cc1`, for which the inhibition was -5.5% (inactive).
Next, `COC(=O)c1cc(C(=O)NC(C)C2CC3CCC2C3)cc([N+](=O)[O-])c1` (configuration not stated): 26.5% (inactive); `CCc1ccc(N(CC(=O)NCc2cccnc2)S(=O)(=O)c2ccccc2)cc1`: 4.5% (inactive).
For the compound `C/C(=C\c1ccccc1)C1NC(=O)c2c(sc3c2CCCC3)N1` (configuration not stated), the inhibition was 12.2% (inactive).
Next, `C=CCn1c(SCc2ccc(Cl)c(Cl)c2)nnc1C(CO)NC(=O)c1ccc(OC)cc1` (configuration not stated): -16.9% (inactive).
In the case of `O=C1/C(=C/c2ccc(F)cc2)SC(=S)N1CCCC(=O)N1CCCCC1CCO` (configuration not stated) it was 38.5% (inactive); in that of `Cc1cc(NC(=O)CSc2nc3c(cc2C#N)CCCCC3)no1`, 56% (inactive).
In the case of `N#C/C=C/N1CCN(Cc2ccc3c(c2)OCO3)CC1` it was 15.6% (inactive); in that of `CCCn1c(=O)c(C(=O)Nc2cc(C)ccn2)c(O)c2ccccc21`, -7.8% (inactive); in that of `Cc1cccc(-n2c(N)c(C(=O)N3CCN(C)CC3)sc2=S)c1`, 83.6% (active).
For the compound `CCCNC(=O)NC(=O)COC(=O)CC(NC(N)=O)c1ccc(Cl)cc1` (configuration not stated), the inhibition was -17.2% (inactive).
In the case of `CSc1ccc(/C=N\NC(=O)COc2ccc(Cl)cc2Br)cc1` it was -15.7% (inactive); in that of `Cc1cc(C)cc(NS(=O)(=O)c2ccc(F)cc2)c1`, 28.3% (inactive).
In the case of `CCn1c(Cc2ccccc2)nnc1SCc1nc2ccccc2c(=O)[nH]1` it was 6.3% (inactive); in that of `Cc1cccc(C)c1NC(=O)C(Cl)C(=O)c1ccccc1` (configuration not stated), 20% (inactive); in that of `Cc1cccc(C(=O)N2CCCN(C(=O)c3cccc(C)c3)CC2)c1`, 8.5% (inactive).
In the case of `CCOc1cc(C(=S)N2CCOCC2)ccc1O` it was 96.3% (active); in that of `CC(=O)c1ccc(OCCN2CCOCC2)cc1`, -11.5% (inactive).
Regarding `Cc1ccc(C(=O)N2CCC(n3nccc3NC(=O)Nc3cccc(F)c3)CC2)cn1`, the inhibition is 64% (active).
Next, `Nc1nc(-c2ccccc2)cc(-c2ccccc2)n1`: 19.2% (inactive); `CN(c1ccccc1)S(=O)(=O)c1ccc2[nH]c(=O)[nH]c2c1`: 2.8% (inactive); `COc1ccc(C)cc1-n1nnnc1SCC(=O)c1cc(C)n(Cc2ccco2)c1C`: 90.1% (active).
In the case of `Cc1ccccc1Cn1c2ccccc2c2cnn(CC(=O)NCc3ccco3)c(=O)c21` it was 60.8% (active); in that of `Cc1nc(NC(=O)c2cccc(Cl)c2)sc1-c1csc(Nc2cccc(Cl)c2)n1`, 19.2% (inactive).
Next, `COc1ccc(Cl)cc1NC(=O)CN1CCN(C(=O)N2CCOCC2)CC1`: 4.5% (inactive); `COc1ccc(N2CCN(Cc3nnc(-c4ccccc4)o3)CC2)cc1`: -23.5% (inactive); `CCn1cc(CN2CCC(n3nccc3NC(=O)CCCc3ccccc3)CC2)c(C)n1`: 29% (inactive).
Regarding `O=S1(=O)CCOC[C@H](CC2CCCCC2)N1Cc1ccc(F)cc1`, the inhibition was 4% (inactive).
Next, `Cn1c(-c2ccc(F)cc2)cnc1SCC(=O)NCc1ccco1`: 65.2% (active); `CCC(C)(C)NC(=O)CN(C(=O)CCC(=O)Nc1nccs1)c1ccc2c(c1)OCO2`: 28% (inactive); `O=C(O)c1cccc(N2C(=O)Nc3ccccc3N2O)c1`: 8.3% (inactive).
Next, `N#Cc1ccc(S(=O)(=O)NCC(=O)OCC(=O)NCCc2ccccc2)cc1`: 28.7% (inactive).
In the case of `CS(=O)(=O)c1ccc(-c2nnn(CC(=O)Nc3ccc4c(c3)OCCO4)n2)cc1` it was 11% (inactive); in that of `CCCOC1CCCN(Cc2cn(C)nc2-c2ccccc2F)C1` (configuration not stated), 60.1% (active); in that of `COc1ccc(C(=O)OCC(=O)NCCCc2ccccc2)cc1OC`, 17.9% (inactive).
In the case of `CC(NC(=O)CSc1nc2c(cc1C#N)CN(C)CC2)c1ccccc1` (configuration not stated), the inhibition is 95.3% (active).
As for `COc1ccc(-c2noc(CCCC(=O)NC3CCCC3)n2)cc1OC`, the inhibition was 18.5% (inactive).
In the case of `Cc1ccc(NC(=O)COC(=O)C2C3CC4OC(=O)C2C4C3)cc1Cl` (configuration not stated) it was 23.2% (inactive).
In the case of `CCCCCCC(=O)Nc1nc(C)c(-c2csc(Nc3cc(Cl)ccc3OC)n2)s1` it was 96.2% (active); in that of `O=S1(=O)N=C(N(CCO)/N=C/c2ccccc2F)c2ccccc21`, 28.4% (inactive); in that of `CCOC(=O)c1c(C)[nH]c(C)c1S(=O)(=O)NCCCc1ccco1`, -28.5% (inactive).
Next, `COc1cc(/C=N/N2CCN(c3ccccc3)CC2)ccc1OC(C)=O`: 13.8% (inactive); `Cc1ccccc1-c1n[nH]c(=S)n1C`: -137% (inactive).
Regarding `COc1cccc(C(=O)N/N=C(\C)c2cccc(NC(=O)c3ccc(F)cc3)c2)c1OC`, the inhibition was 65.8% (active).
As to `CCOC(=O)c1c(NC(=O)CSc2nccc(=O)[nH]2)sc(C)c1C`, the inhibition was 22.2% (inactive).
Next, `Cn1c(SCc2ccc(F)cc2)nnc1-c1ccncc1`: 35.1% (inactive); `COc1cccc(/C=N/Nc2ncc(C(F)(F)F)cc2Cl)c1O`: -8.9% (inactive).
For `O=C(CSc1nnnn1C1CCCC1)N1CCCCC1`, the inhibition is 30.7% (inactive).
In the case of `Cc1cccc(NS(=O)(=O)c2ccc(-c3cnc(C4CC4)o3)cc2)c1` it was 36.8% (inactive); in that of `Cc1cc(=O)n2nc(N3CCCC(C(=O)NCc4ccc(Cl)cc4)C3)sc2n1` (configuration not stated), 27.6% (inactive).
Next, `O=c1cc(Cl)c2ccccc2n1-c1ccccc1`: 19.9% (inactive).
Next, `COc1ccc(OC)c(NC(=O)CN(C)CCOc2ccc(Br)cc2)c1`: -11.8% (inactive); `CCOC(=O)c1c(-n2cnnn2)sc(C)c1C`: 98.7% (active).
Regarding `NC(=O)C(Cc1ccccc1)NC(=O)C12CC3CC(CC(C3)C1)C2` (configuration not stated), the inhibition was 24.1% (inactive).
For `CCCCCC(O)(CCN1CCCCC1)c1ccccc1` (configuration not stated), the inhibition is 43.7% (inactive).
In the case of `CNC(=O)c1ccc(NC(=O)c2cccc(C(F)(F)F)c2)cc1` it was 47.6% (inactive).
Next, `O=C(C[C@H]1C(=O)N(c2ccc(F)c(F)c2)C[C@@H]1Cc1ccccc1)Nc1ccccc1`: -7.3% (inactive).
With `Cc1ccc(CN2CCC(n3nccc3NC(=O)CCCc3ccccc3)CC2)o1`, the inhibition was 2.6% (inactive).
`CCCCn1c(SCC(=O)N2CCC(C(=O)OCC)CC2)nc2cc(S(N)(=O)=O)ccc21`: the inhibition was 1.5% (inactive).
In the case of `NC(=O)c1c(NC(=O)CSc2nc(N)cc(=O)[nH]2)sc2c1CCCC2` it was 12.9% (inactive); in that of `Cc1ccc2nc(N3C(=O)C(O)=C(C(=O)c4ccco4)C3c3cccc(O)c3)sc2c1` (configuration not stated), 40.5% (inactive); in that of `CCOC(=O)c1ccc(Nc2cc(C)nc3nc(C)nn23)cc1`, -1.2% (inactive).
